{"source": "PubChem BioAssay AID686940", "about": "(The Scripps Research Institute Molecular Screening Center, 2013)", "note": "Out of some 370,000 compounds screened, about 2,600 (0.7%) were called active. Only a selection was taken, and actives are over-represented in it overall. Unmarked numbers belong to inactive results.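 Rule for the calls: active = inhibition above a per-plate cutoff, mean inhibition of test wells between control levels plus 3 SD (cut at about 38% in these data); inactive = the rest.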", "data": [{"molecular_target": "COUP transcription factor 2 (Homo sapiens) (UniProt P24468)", "sequence (P24468 whole entry, looked up)": "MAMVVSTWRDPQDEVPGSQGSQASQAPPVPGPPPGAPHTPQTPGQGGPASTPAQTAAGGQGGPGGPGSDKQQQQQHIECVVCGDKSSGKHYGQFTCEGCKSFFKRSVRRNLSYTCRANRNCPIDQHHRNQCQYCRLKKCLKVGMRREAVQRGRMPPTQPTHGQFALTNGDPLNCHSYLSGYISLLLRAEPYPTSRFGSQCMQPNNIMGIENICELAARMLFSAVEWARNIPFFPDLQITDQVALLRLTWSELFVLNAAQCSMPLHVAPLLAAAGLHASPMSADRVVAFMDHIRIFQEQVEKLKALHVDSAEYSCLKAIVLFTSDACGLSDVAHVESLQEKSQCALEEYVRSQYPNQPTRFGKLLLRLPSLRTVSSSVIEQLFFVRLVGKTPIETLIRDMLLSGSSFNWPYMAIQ", "assay": "COUP-TFII reporter suppression in human cells – cell-based, luciferase reporter, HEK293T, luminescence, primary screen (AID 686940);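 note: cells cotransfected with COUP-TFII expression vector driving the NGFI-A reporter; 0% = median of COUP-TF2 test wells and 100% = reporter-only cells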", "settings": "HEK293T NGFI-A luciferase reporter, at 8.6 µM, hits give high values", "values": [{"smiles": "Cc1ccccc1NC(=O)COC(=O)c1ccc(Sc2ncn[nH]2)c([N+](=O)[O-])c1", "inhibition": "13.4%"}, {"smiles": "COC(=O)c1cccc(Cn2ccc3ccc(-c4ccc5ccn(C(=O)C6CCCCC6)c5c4)cc32)c1", "inhibition": "-12.6%"}, {"smiles": "Fc1ccc(COc2cccc(-c3n[nH]c(=S)o3)c2)cc1", "inhibition": "-3.8%"}, {"smiles": "CC(C)CNS(=O)(=O)CC1NCCc2ccccc21", "note": "(stereo not given)", "inhibition": "10.8%"}, {"smiles": "COc1cccc2c1C(=O)c1c(O)c3c(c(O)c1C2=O)CC(O)(C(C)=NNC(=O)c1ccc(Cl)c(Cl)c1)CC3OC1CC(N)C(O)C(C)O1", "note": "(stereo not given)", "inhibition": "52.1% (active)"}, {"smiles": "Clc1c(OCCCn2ccnc2)ccc2ccccc12", "inhibition": "-3.68%"}, {"smiles": "COc1cc(CCC(=O)Nc2ccncc2Cl)cc(OC)c1OC", "inhibition": "-12.9%"}, {"smiles": "CCOC(=O)[C@]12CCCCC/C=C\\1N(Cc1ccc(OC)cc1)C(=O)[C@H]2CC(=O)N1CCOCC1", "inhibition": "13.5%"}, {"smiles": "Cc1ccccc1CN1CCCCC(NC(=O)Nc2ccccc2F)C1=O", "note": "(stereo not given)", "inhibition": "17.2%"}, {"smiles": "CC(C)N1CCCCC(NC(=O)C(C)(C)C)C1=O", "note": "(stereo not given)", "inhibition": "0.07%"}, {"smiles": "CC(=O)Oc1ccc(C(=O)Nc2nccs2)cc1", "inhibition": "-23.1%"}, {"smiles": "CCN(CC)S(=O)(=O)c1ccc(N(C)Cc2ccc(C(F)(F)F)cc2)nc1", "inhibition": "41.6% (active)"}, {"smiles": "C[C@@H]1C[C@@H]2O[C@H]2/C=C\\C=C\\C(=O)Cc2c(Cl)c(O)cc(O)c2C(=O)O1", "inhibition": "61.7% (active)"}, {"smiles": "CCCCN1CCN(C(=O)c2ccc3c(c2)NC(=O)C(C)(C)O3)CC1", "inhibition": "-23.3%"}, {"smiles": "CCOC(=O)c1cccc(NC(=O)CN(C)S(=O)(=O)c2ccc(-c3cocn3)s2)c1", "inhibition": "-17.4%"}, {"smiles": "Cc1ccc(CN2CCCCC(NC(=O)C3CCCCC3)C2=O)cc1", "note": "(stereo not given)", "inhibition": "2.64%"}, {"smiles": "COC(=O)C1CN(CC(C)C)CCS(=O)(=O)N1Cc1ccc(F)cc1", "note": "(stereo not given)", "inhibition": "6.54%"}, {"smiles": "CC(CCN1CCC(C(O)(c2ccccc2)c2ccccc2)CC1)Oc1ccc(Cl)cc1", "note": "(stereo not given)", "inhibition": "3.23%"}, {"smiles": "COc1ccc(C(=O)Nc2nc(-c3ccc(S(=O)(=O)N4CCOCC4)cc3)cs2)cc1", "inhibition": "70.8% (active)"}, {"smiles": "CCCOc1ccc(Oc2c(Cl)cnn(Cc3cccc4ccccc34)c2=O)cc1", "inhibition": "3.48%"}, {"smiles": "CC(C)CNc1cccc2c1S(=O)(=O)N(Cc1cn(Cc3ccc(Cl)cc3)nn1)Cc1ccccc1O2", "inhibition": "5.91%"}, {"smiles": "C=C(C)C1CC23C(=O)C4(C(=O)c5ccccc5)C[C@@]5(C)CCC(CC2C1(C)C)(C4=O)C35OC", "note": "(stereo not given in full)", "inhibition": "-4.41%"}, {"smiles": "COc1ccc(OC)c(NC(=O)c2cc(-c3cc(F)ccc3OCC3CCCO3)n[nH]2)c1", "note": "(stereo not given)", "inhibition": "87% (active)"}, {"smiles": "Cc1cccc(C(=O)Nc2c(-c3ccc(F)cc3)nc3ncccn23)c1", "inhibition": "-5.63%"}, {"smiles": "Cc1nc(C(=O)NCc2ccccc2)sc1C1(C)CC(c2cccnc2)=NO1", "note": "(stereo not given)", "inhibition": "37.6% (active)"}, {"smiles": "O=C(OC12CC3CC(CC(C3)C1)C2)c1ccc(NCc2cc(O)ccc2O)cc1", "inhibition": "82.7% (active)"}, {"smiles": "N#CCC[C@H]1CC[C@]2(CCCN(Cc3ccc(Cl)cc3)C2)O1", "inhibition": "1.96%"}, {"smiles": "CCc1c(C)nc(SCC(=O)NC2CCCC2)[nH]c1=O", "inhibition": "11.9%"}, {"smiles": "COC(=O)[C@@]12CCCCC3=C1N(CCC3)C(=O)[C@H]2CC(=O)NCc1cccc2ccccc12", "inhibition": "-8.73%"}, {"smiles": "CCOc1ccc(-n2c(SCC(=O)Nc3cc(C)c(NC(=O)c4ccccc4)cc3OC)nnc2-c2cccs2)cc1", "inhibition": "27.9%"}, {"smiles": "COc1cccc(-c2cc3nc(NCc4ccccc4OC)n(C)c(=O)c3s2)c1", "inhibition": "-9.04%"}, {"smiles": "COC(CNC(=O)[C@H](Cc1ccccc1)NC1(C(=O)NC2CCCCC2)CCCCC1)OC", "inhibition": "-36.3%"}, {"smiles": "Cc1ccccc1CN1CCCCC(NC(=O)c2cccc(C#N)c2)C1=O", "note": "(stereo not given)", "inhibition": "-2.68%"}, {"smiles": "CC(c1ccc(N)cc1)c1cn(C)c2ccccc12", "note": "(stereo not given)", "inhibition": "-16.2%"}, {"smiles": "Cc1c(C)c2cc3c4c(oc3c(C)c2oc1=O)CCCC4", "inhibition": "-4.7%"}, {"smiles": "COc1ccc2c(c1)CN1CN(CCc3ccccc3)S(=O)(=O)CC21", "note": "(stereo not given)", "inhibition": "16%"}, {"smiles": "c1coc(CCNc2ncnc3ccc(-c4ccc5c(c4)OCO5)cc23)c1", "inhibition": "-3.64%"}, {"smiles": "CCC(=O)OCCCN1C(=O)CCC12CCC(c1ccccc1)CC2", "note": "(stereo not given)", "inhibition": "-6.04%"}, {"smiles": "Cc1nc(CNS(=O)(=O)c2cc([N+](=O)[O-])ccc2C)cs1", "inhibition": "-13.5%"}, {"smiles": "O=S1(=O)c2c(cccc2N2CCSCC2)Oc2ccccc2CN1Cc1cn(Cc2ccc(F)cc2)nn1", "inhibition": "-4.53%"}, {"smiles": "Cc1ccccc1CS(=O)(=O)Cc1ccc(C(=O)Nc2ccc(Cl)cc2)o1", "inhibition": "60.1% (active)"}, {"smiles": "C#Cc1ccc(NC(=O)C2(C)CCN2C(=O)Cc2ccc(-c3ccccc3)cc2)cc1", "note": "(stereo not given)", "inhibition": "66.9% (active)"}, {"smiles": "COC(=O)[C@]12C[C@H](CC(=O)NCCCN3CCCC3=O)C(=O)N(CCc3ccc(OC)c(OC)c3)C1=C[C@H](COCc1ccccc1)O[C@@H]2C", "inhibition": "-3.72%"}, {"smiles": "CC(=O)Nc1c(-c2ccc(C)cc2)nc2ccc(Cl)cn12", "inhibition": "-17.9%"}, {"smiles": "CC(C)(C)c1cc(C(=O)NN)n(Cc2ccc(Cl)cc2Cl)n1", "inhibition": "12.5%"}, {"smiles": "O=C(CSc1nnc(-c2cccc(Cl)c2)n1Cc1ccco1)Nc1ccc(OCc2ccccc2)cc1", "inhibition": "-14.7%"}, {"smiles": "CCN(CC)C(=O)CC[C@H]1CC[C@]2(CCCN(Cc3ccc(Cl)cc3)C2)O1", "inhibition": "-15.6%"}, {"smiles": "CCCc1ccc(-c2csc(NC(=O)Cc3cccs3)n2)cc1", "inhibition": "42.5% (active)"}, {"smiles": "CN(C(N)=NC(=O)/C=C/c1ccccc1)C(C#Cc1ccccc1)Cc1ccccc1", "note": "(stereo not given)", "inhibition": "4.75%"}, {"smiles": "COc1ccc(C(=O)Nc2cc(S(=O)(=O)N3CCCC3)ccc2Cl)cc1", "inhibition": "1.63%"}, {"smiles": "NS(=O)(=O)c1ccc(CCNc2nc(C(F)(F)F)nc3ccccc23)cc1", "inhibition": "46.6% (active)"}, {"smiles": "CCOC(=O)c1csc(NC(=O)Nc2cccc(OC)c2)n1", "inhibition": "-7.28%"}, {"smiles": "CCC(=O)Nc1ccc2c(c1)C(=O)N(C)[C@H]1CC[C@H](CC(=O)NCCOC)O[C@@H]1CO2", "inhibition": "13.3%"}, {"smiles": "O=C(Nc1ccc(Br)cc1)OCCN1C(=O)CCC12CCC(c1ccccc1)CC2", "note": "(stereo not given)", "inhibition": "-11.1%"}, {"smiles": "CCCCNC(=O)C[C@H]1C(=O)N(Cc2ccc(OC)cc2)C2=CCCC[C@@]21C(=O)OCC", "inhibition": "7.45%"}]}]}
